From PubChem BioAssay AID1745849 (National Center for Advancing Translational Sciences (NCATS), 2022)
In all, about 2,100 compounds went through this assay and about 320 (15%) were called active. Roughly 52% stayed inconclusive and do not appear here. Calls come from the whole dose curve; as a rule, active = well fitted cell-killing curve with a large enough effect; inconclusive = small, poorly fitted or top-dose-only effect, or effect the other way; inactive = flat fitted curve, though single readings scatter. This is one part of the list.

experiment: Viability Counterscreen for CMV-Luciferase Assay of Inhibitors of ATXN expression; settings: HEK-293 CMV-luciferase cells viability, protease fluorescence, 24 h; activity change, negative = cytotoxicity: at the top concentration; note: nearly all actives have a fitted effect of over 55% in size
Summary of the method: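 Dosing on CMV-luciferase HEK-293 cells for 24 hr, 37 °C. Luminescence read with SteadyGlo; cytotoxicity measured first as Gly-Phe-AFC protease fluorescence, 25 uM final substrate, 30 min.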
% is set by controls: 0 for no effect and ±100 for the full control effect; potency is the fitted concentration of half-maximal effect.

SMILES | activity change, negative = cytotoxicity | Potency
O=C(Nc1nc(NC(=O)c2ccco2)n(-c2ccccc2)n1)c1ccccc1 |  | 12.6 µM (active)
O=C(c1ccc(Cn2c(=S)[nH]c3ccccc3c2=O)cc1)N1CCN(c2ccccn2)CC1 | -9.68% (inactive) | 
CCOc1ccc(S(=O)(=O)NCCC(=O)N2CC=C(c3ccccc3)CC2)cc1 | -5.74% [at 57.5 µM] (inactive) | 
O=C(CN1C(=O)c2ccccc2S1(=O)=O)N1CCc2ccccc21 | 2.08% (inactive) | 
Clc1ccccc1C(c1ccccc1)(c1ccccc1)n1ccnc1 | -14.9% (inactive) | 
O=C(NCc1ccccc1C(F)(F)F)c1cccc2c1C(=O)c1ccc(N3CCC(N4CCCCC4)CC3)cc1S2(=O)=O | -2.76% (inactive) | 
O=C(CN1C(=O)c2ccccc2S1(=O)=O)c1ccc(O)c(O)c1 | -3.1% (inactive) | 
O=C1N/C(=N/N=C/c2ccccc2O)SC1Cc1ccc(F)cc1 (centres undefined) |  | 14.1 µM (active)
CCOC(=O)c1c(-n2cccc2)sc2c1CCCC2=O | 9.15% [at 57.5 µM] (inactive) | 
O=C(N/N=C1\CCCc2c1[nH]c1ccc(Cl)cc21)c1ccncc1 | 8.93% [at 57.5 µM] (inactive) | 
C(=N\Nc1ccc2nncn2n1)/c1ccccn1 |  | 11.2 µM (active)
CCCc1nc(NC2CCCCC2)c(C#N)c2c1COC(C)(C)C2 | 16.2% (inactive) | 
CS(=O)(=O)N(CC(O)CON=C1c2ccccc2-c2ccccc21)c1ccc(F)cc1 (centres undefined) | -19.1% (inactive) | 
O=C(N/N=C/c1ccc(O)cc1O)/C(=C/c1ccccc1)CCO | -27.3% (inactive) | 
O=c1nc(N/N=C/c2ccccn2)cn[nH]1 |  | 7.94 µM (active)
COc1cccc(NC(=O)CSc2nc3ncc(Br)cc3[nH]2)c1 | 5.16% (inactive) | 
COc1cc(CNCc2ccncc2)cc(Br)c1OCc1ccccc1F | -8.06% (inactive) | 
Cc1ccc(NC(=O)C2CCN(S(=O)(=O)c3ccc(N4CCCC4=O)cc3)CC2)cc1Cl | -0.54% (inactive) | 
CCOC(=O)c1c(NC(=O)COC(=O)CNC(=O)c2ccco2)sc(C)c1C | 14.2% (inactive) | 
COc1ccccc1C(CCNCc1ccccc1)c1ccc(OC(C)C)cc1 (centres undefined) | -13.2% (inactive) | 
CC(=O)NC(c1cccs1)c1cc([N+](=O)[O-])c2cccnc2c1O (centres undefined) |  | 11.2 µM (active)
CCC1(c2ccccc2)ON(c2c(Br)cccc2Br)C1=O (centres undefined) |  | 17.8 µM (active)
O=C(NCC1CCCO1)c1cccc(Oc2ccc([N+](=O)[O-])cc2Cl)c1 (centres undefined) | 12.9% (inactive) | 
Cc1csc2ncnc(NC3CCN(Cc4ccccc4)CC3)c12 | -5.28% [at 57.5 µM] (inactive) | 
O=C(CSc1ccc2ccccc2c1)Nc1nc2ccccc2[nH]1 | 4.28% (inactive) | 

SMILES | activity change, negative = cytotoxicity | Potency
COc1ccc(C(=O)/C=C/c2ccc(OC3CSC3)cc2)cc1OC | 14.2% (inactive) | 
CSc1sc(C(=O)NN)c2c1C1(CCC2)SCCS1 | 5.91% [at 57.5 µM] (inactive) | 
COc1ccc(O)c(/C=N/NC(=O)c2ccc(CSc3nc(C)cc(C)n3)cc2)c1 | -10.8% [at 57.5 µM] (inactive) | 
S=C(NCc1ccc(Cl)cc1Cl)NC1CCCCC1 | -26.8% (inactive) | 
CC(C)(C)c1ccc(OCCn2nc(C(=O)O)c3ccccc3c2=O)cc1 | -4.92% [at 57.5 µM] (inactive) | 
COCCCNC1=C(Cl)C(=O)c2ccccc2C1=O |  | 25.1 µM (active)
CCCCCn1c(=N)n(CC(O)COc2ccccc2OC)c2ccccc21 (centres undefined) |  | 3.16 µM (active)
COc1ccc(OCCNC(=O)C2(C)CCN2Cc2ccc3ccccc3c2)cc1 (centres undefined) | -24.8% [at 57.5 µM] (inactive) | 
COC(=O)[C@H]1C[C@H](OC(=O)NC2CC2)[C@@]2(O)CN(S(=O)(=O)c3ccc(C)cc3)CC2[C@H]1C(=O)OC (some centres undefined) | 1.18% (inactive) | 
O=C(Nc1nc(-c2ccccn2)cs1)c1ccccc1-n1cnnn1 |  | 7.94 µM (active)
CC(C)c1cccc(C(C)C)c1Nc1cn[nH]c1 | -15.4% (inactive) | 
CCCCC/C=C/C1=CC(=O)C[C@H](c2ccc(OC)c(OC)c2)C1 | -15.6% [at 57.5 µM] (inactive) | 
CC(=O)N1CCN(c2ccc(Oc3ccc([N+](=O)[O-])c(C(F)(F)F)c3)cc2)CC1 | -28.6% [at 57.5 µM] (inactive) | 
O=C(Nc1nc(-c2ccccn2)cs1)Nc1ccc(F)cc1F |  | 11.2 µM (active)
CC(C)C(=O)NC(c1ccccc1)c1cc([N+](=O)[O-])c2cccnc2c1O (centres undefined) |  | 20 µM (active)
NS(=O)(=O)c1ccc(N2N=C(c3ccccc3)CC2c2cccc(Cl)c2)cc1 (centres undefined) | 30% [at 57.5 µM] (inactive) | 
O=C(Nc1ccc(NC(=O)c2ccc(Cl)cc2Cl)cc1)c1cccs1 | -25.7% [at 57.5 µM] (inactive) | 
O=C(Nc1cccc2ccccc12)OC1C=CS(=O)(=O)C1 (centres undefined) | -14.6% (inactive) | 
O=C1/C(=C\c2cc(Cl)c(O)c(Cl)c2)SC(=S)N1Cc1ccccc1 | 27.6% [at 57.5 µM] (inactive) | 
CC(C(=O)c1ccc(-c2ccccc2)cc1)[n+]1cccc(NC(=O)c2ccccc2)c1 (centres undefined) | -18.3% (inactive) | 
CCCOc1ccc(C(=O)C(CN2CCOCC2)c2ccccc2)cc1 (centres undefined) |  | 25.1 µM (active)
CC(C)C(CCNCc1ccccn1)c1ccc(Cl)cc1 (centres undefined) | 5.83% [at 57.5 µM] (inactive) | 
Cc1[nH]n2c(=O)cc(C(C)(C)C)nc2c1-c1ccccc1 |  | 11.2 µM (active)
COc1cccc(/C=N/NC(=O)CC(C)O)c1OC/C=C/c1ccccc1 (centres undefined) | -8.29% (inactive) | 
